# Experiments:
# [1] = target: Sphingosine kinase 1 (Homo sapiens) (UniProt Q9NYA1); conditions: at 1 µM;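 further: mean SPHK1 inhibition value reported from the GSK PKIS kinase panel screen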
# [2] = target: T1, Sphingosine kinase 2 (Homo sapiens) (UniProt Q9NRA0); conditions: at 0.1 µM
# T1 sequence (whole entry): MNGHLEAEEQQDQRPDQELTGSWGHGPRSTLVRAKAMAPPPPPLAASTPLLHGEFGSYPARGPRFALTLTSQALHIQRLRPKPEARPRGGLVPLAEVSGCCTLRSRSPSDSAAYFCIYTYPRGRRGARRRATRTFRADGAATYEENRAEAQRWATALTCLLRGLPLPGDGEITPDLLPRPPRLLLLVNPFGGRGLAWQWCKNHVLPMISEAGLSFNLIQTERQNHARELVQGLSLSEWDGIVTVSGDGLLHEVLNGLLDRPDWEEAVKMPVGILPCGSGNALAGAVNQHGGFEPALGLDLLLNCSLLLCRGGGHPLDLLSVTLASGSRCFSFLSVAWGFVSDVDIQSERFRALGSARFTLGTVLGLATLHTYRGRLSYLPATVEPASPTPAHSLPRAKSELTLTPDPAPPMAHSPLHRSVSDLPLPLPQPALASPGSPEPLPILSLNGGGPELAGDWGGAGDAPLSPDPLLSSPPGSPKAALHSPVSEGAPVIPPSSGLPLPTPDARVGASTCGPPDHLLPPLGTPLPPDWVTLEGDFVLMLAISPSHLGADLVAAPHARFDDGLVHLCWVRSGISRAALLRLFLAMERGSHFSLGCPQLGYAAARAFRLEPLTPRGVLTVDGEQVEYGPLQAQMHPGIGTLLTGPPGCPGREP
# [3] = target: T1, Sphingosine kinase 2 (Homo sapiens); conditions: at 1 µM
# [4] = target: Casein kinase II subunit alpha (Homo sapiens) (UniProt P68400); conditions: at 0.1 µM
# [5] = target: Casein kinase II subunit alpha (Homo sapiens) (UniProt P68400); conditions: at 1 µM
# [6] = target: T2, Inhibitor of nuclear factor kappa-B kinase subunit alpha (Homo sapiens) (UniProt O15111); conditions: at 0.1 µM
# T2 sequence (whole entry): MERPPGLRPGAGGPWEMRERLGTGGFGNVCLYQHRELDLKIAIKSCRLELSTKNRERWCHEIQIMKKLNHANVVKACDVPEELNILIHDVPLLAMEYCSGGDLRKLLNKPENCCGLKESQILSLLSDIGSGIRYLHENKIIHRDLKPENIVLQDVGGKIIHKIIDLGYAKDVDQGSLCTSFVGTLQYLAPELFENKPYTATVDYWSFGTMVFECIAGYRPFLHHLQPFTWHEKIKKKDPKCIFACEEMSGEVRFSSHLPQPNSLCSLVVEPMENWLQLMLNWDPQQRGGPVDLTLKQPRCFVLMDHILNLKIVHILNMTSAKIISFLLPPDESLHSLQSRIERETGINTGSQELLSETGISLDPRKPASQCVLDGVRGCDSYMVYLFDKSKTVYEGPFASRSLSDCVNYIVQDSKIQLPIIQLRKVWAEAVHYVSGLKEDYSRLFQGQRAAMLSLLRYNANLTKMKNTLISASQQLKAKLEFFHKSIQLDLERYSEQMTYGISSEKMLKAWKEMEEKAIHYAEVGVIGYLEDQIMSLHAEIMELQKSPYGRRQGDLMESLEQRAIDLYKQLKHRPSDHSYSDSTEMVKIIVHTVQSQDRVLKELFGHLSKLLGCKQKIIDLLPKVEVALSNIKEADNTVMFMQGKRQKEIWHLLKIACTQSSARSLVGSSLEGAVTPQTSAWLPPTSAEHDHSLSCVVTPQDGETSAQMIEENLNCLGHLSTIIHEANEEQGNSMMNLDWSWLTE
# [7] = target: T2, Inhibitor of nuclear factor kappa-B kinase subunit alpha (Homo sapiens); conditions: at 1 µM
# [8] = target: T3, Inhibitor of nuclear factor kappa-B kinase subunit beta (Homo sapiens) (UniProt O14920); conditions: at 0.1 µM
# T3 sequence (whole entry): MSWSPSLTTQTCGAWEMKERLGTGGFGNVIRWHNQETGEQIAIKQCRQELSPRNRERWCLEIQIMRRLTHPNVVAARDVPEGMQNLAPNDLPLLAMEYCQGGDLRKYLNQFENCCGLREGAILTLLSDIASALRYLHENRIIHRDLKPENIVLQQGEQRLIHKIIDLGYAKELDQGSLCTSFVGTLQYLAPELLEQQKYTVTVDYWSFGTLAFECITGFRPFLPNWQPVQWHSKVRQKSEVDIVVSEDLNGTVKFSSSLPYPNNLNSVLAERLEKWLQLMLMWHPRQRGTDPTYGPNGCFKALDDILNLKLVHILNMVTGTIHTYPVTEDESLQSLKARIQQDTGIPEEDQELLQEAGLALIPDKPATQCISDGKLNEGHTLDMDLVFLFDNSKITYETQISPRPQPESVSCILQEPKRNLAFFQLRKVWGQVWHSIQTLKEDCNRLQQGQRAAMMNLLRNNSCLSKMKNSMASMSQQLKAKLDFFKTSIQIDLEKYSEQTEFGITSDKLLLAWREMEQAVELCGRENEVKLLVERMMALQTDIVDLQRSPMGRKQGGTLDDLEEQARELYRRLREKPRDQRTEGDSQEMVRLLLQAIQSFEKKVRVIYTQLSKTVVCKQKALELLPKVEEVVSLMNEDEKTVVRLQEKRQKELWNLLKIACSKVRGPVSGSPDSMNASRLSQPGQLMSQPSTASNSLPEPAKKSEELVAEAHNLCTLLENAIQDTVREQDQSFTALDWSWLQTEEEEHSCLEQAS
# [9] = target: T3, Inhibitor of nuclear factor kappa-B kinase subunit beta (Homo sapiens); conditions: at 1 µM
# [10] = target: T4, Inhibitor of nuclear factor kappa-B kinase subunit epsilon (Homo sapiens) (UniProt Q14164); conditions: at 0.1 µM
# T4 sequence (whole entry): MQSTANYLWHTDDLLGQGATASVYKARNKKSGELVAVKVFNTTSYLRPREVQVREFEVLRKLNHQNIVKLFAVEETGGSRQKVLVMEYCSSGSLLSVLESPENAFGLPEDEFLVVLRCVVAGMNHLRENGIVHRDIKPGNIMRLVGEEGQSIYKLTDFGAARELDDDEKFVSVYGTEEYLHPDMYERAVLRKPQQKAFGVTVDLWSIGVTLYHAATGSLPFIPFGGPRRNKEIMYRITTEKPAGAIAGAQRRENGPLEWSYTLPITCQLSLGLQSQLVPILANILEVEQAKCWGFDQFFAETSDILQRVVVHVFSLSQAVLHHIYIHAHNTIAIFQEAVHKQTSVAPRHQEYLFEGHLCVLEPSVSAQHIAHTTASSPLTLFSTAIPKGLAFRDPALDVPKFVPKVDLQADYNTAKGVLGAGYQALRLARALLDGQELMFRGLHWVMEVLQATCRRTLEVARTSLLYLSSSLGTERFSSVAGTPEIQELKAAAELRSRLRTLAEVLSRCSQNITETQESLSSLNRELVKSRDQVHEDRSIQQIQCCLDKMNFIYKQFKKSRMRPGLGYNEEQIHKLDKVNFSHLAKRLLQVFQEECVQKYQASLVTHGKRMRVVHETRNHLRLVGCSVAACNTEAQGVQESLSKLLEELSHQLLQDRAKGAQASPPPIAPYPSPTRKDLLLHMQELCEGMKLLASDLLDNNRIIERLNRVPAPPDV
# [11] = target: T4, Inhibitor of nuclear factor kappa-B kinase subunit epsilon (Homo sapiens); conditions: at 1 µM
# [12] = target: T5, Serine/threonine-protein kinase Nek1 (Homo sapiens) (UniProt Q96PY6); conditions: at 0.1 µM
# T5 sequence (whole entry): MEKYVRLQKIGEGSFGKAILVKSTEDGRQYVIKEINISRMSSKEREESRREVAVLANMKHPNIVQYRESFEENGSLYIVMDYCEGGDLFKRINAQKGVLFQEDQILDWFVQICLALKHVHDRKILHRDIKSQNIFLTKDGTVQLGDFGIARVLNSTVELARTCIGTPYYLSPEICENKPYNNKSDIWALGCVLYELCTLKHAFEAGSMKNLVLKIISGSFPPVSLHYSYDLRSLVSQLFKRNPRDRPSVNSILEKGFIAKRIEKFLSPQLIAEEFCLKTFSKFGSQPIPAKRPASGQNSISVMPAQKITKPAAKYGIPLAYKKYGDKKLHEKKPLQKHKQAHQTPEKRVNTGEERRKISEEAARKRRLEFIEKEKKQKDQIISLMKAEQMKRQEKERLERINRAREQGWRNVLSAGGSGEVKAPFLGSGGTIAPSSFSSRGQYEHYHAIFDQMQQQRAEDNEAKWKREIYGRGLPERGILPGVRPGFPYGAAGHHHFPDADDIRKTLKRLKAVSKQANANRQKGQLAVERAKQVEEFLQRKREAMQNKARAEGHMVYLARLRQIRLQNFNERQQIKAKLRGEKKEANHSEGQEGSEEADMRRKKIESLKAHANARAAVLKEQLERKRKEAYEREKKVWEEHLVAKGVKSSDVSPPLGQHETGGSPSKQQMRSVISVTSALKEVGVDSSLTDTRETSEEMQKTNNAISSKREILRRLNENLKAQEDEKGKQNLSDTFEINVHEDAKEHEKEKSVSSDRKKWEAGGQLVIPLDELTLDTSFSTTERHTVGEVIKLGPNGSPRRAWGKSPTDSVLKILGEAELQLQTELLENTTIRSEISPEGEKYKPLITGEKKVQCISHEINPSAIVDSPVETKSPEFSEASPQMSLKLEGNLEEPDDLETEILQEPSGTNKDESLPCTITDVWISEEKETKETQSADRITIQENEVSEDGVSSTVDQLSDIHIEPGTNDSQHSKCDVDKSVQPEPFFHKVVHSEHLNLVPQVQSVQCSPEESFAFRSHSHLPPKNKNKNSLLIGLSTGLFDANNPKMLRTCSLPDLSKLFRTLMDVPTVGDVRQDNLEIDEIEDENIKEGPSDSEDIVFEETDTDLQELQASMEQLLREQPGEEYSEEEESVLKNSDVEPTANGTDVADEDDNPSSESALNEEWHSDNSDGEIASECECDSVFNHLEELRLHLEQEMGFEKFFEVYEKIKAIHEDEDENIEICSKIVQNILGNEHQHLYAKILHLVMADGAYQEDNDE
# [13] = target: T5, Serine/threonine-protein kinase Nek1 (Homo sapiens); conditions: at 1 µM
# [14] = target: T6, Serine/threonine-protein kinase Nek2 (Homo sapiens) (UniProt P51955); conditions: at 0.1 µM
# T6 sequence (whole entry): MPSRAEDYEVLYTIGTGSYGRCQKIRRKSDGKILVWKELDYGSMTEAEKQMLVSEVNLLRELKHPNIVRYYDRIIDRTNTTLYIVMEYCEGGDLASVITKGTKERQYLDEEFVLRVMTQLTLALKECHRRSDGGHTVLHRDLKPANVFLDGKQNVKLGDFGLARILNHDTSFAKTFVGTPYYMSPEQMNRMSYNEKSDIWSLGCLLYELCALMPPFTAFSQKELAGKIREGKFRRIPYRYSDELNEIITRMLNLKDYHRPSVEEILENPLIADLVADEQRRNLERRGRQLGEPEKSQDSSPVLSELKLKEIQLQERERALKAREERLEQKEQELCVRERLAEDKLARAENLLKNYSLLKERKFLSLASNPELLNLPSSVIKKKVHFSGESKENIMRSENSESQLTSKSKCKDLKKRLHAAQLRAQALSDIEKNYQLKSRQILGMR
# [15] = target: T6, Serine/threonine-protein kinase Nek2 (Homo sapiens); conditions: at 1 µM
# [16] = target: Serine/threonine-protein kinase Nek6 (Homo sapiens) (UniProt Q9HC98); conditions: at 0.1 µM
# [17] = target: Serine/threonine-protein kinase Nek6 (Homo sapiens) (UniProt Q9HC98); conditions: at 1 µM
# [18] = target: Serine/threonine-protein kinase Nek7 (Homo sapiens) (UniProt Q8TDX7); conditions: at 0.1 µM
# [19] = target: Serine/threonine-protein kinase Nek7 (Homo sapiens) (UniProt Q8TDX7); conditions: at 1 µM
# [20] = target: T7, Serine/threonine-protein kinase Nek9 (Homo sapiens) (UniProt Q8TD19); conditions: at 0.1 µM;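 further: reported value is the mean percent inhibition of NEK9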
# T7 sequence (whole entry): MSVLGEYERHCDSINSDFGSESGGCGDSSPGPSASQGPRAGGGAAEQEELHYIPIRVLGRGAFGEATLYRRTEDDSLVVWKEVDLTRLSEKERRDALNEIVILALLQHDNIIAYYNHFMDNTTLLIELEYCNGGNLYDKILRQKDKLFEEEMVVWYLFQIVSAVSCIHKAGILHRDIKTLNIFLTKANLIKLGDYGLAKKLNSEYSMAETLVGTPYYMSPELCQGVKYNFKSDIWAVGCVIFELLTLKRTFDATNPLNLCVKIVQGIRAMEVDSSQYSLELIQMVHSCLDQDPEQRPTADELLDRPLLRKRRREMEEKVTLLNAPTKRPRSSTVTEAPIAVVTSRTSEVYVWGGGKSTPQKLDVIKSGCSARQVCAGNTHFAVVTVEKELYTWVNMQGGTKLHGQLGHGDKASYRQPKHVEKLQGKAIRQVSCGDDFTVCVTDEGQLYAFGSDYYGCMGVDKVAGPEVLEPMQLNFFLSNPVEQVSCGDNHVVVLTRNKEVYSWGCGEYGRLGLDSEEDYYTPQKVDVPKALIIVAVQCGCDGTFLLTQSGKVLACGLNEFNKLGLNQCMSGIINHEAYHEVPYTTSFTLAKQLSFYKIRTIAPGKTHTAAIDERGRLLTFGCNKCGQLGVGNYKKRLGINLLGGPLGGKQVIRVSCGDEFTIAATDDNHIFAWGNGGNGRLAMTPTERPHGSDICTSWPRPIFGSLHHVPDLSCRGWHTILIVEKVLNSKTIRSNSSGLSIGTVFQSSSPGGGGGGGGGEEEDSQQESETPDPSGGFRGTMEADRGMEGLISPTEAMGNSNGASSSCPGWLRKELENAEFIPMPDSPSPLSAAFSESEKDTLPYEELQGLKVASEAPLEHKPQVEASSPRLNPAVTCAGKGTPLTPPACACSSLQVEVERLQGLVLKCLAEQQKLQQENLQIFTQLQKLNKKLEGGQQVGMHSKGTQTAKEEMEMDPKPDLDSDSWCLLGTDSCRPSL
# Sequence of Serine/threonine-protein kinase Nek6 (Homo sapiens) (Q9HC98 whole entry): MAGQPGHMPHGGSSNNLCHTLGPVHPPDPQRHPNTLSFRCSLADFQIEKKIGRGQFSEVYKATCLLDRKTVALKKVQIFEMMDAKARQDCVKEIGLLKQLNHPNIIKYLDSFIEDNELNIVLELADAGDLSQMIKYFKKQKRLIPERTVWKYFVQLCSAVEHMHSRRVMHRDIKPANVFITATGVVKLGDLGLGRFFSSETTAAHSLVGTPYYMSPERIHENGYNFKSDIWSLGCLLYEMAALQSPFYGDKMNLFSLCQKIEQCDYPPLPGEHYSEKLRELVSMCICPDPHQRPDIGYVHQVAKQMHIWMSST
# Sequence of Serine/threonine-protein kinase Nek7 (Homo sapiens) (Q8TDX7 whole entry, looked up): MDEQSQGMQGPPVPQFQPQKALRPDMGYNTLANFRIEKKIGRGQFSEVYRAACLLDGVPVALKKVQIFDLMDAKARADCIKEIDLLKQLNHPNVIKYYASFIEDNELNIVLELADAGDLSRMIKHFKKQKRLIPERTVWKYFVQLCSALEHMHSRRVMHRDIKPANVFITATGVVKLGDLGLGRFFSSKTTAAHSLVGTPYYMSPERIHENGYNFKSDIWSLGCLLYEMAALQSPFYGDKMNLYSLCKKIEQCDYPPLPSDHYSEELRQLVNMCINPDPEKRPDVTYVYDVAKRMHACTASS
# Sequence of Casein kinase II subunit alpha (Homo sapiens) (P68400 whole entry, looked up): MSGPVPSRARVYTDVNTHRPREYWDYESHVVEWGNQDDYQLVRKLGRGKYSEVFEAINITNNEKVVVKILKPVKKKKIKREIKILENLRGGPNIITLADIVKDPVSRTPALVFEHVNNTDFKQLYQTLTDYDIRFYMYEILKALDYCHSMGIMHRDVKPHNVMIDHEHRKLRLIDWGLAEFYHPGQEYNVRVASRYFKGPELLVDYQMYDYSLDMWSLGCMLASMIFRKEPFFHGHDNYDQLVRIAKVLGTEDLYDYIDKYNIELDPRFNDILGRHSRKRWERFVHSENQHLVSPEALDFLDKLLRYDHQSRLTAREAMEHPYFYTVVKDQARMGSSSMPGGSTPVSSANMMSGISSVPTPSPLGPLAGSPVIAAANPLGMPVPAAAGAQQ
# Sequence of Sphingosine kinase 1 (Homo sapiens) (Q9NYA1 whole entry): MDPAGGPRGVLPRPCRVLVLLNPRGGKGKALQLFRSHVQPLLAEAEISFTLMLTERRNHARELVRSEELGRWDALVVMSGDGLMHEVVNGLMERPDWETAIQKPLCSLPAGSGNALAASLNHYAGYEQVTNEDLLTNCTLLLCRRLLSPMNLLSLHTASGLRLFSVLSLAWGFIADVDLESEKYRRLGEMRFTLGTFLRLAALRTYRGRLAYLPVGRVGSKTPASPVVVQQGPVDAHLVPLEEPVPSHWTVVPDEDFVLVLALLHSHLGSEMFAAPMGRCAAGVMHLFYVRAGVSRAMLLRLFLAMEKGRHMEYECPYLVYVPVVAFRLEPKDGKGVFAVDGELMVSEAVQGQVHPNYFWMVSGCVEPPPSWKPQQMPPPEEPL
Structure (SMILES),inhibition [1] [%],inhibition [2] [%],inhibition [3] [%],inhibition [4] [%],inhibition [5] [%],inhibition [6] [%],inhibition [7] [%],inhibition [8] [%],inhibition [9] [%],inhibition [10] [%],inhibition [11] [%],inhibition [12] [%],inhibition [13] [%],inhibition [14] [%],inhibition [15] [%],inhibition [16] [%],inhibition [17] [%],inhibition [18] [%],inhibition [19] [%],inhibition [20] [%]
CN1CCC(n2cnc(-c3ccc(F)cc3)c2-c2ccnc(NCCO)n2)CC1,-1.28,0.37,-1.92,4.78,13.2,2.6,6.82,5.84,6.36,7.53,9.51,2.52,3.44,5.2,5.72,3.54,5.15,2.96,3.39,5.09
Cc1cc(O)cc(C)c1/C=C/c1cncc(C(N)=O)c1,-2.84,0.32,0.47,2,1.41,7.66,1.26,1.7,1.13,1.74,91.3,1.8,2.95,3.02,1.69,3.18,1.92,4.15,3.89,5.2

# From ChEMBL document CHEMBL1961873, “Compounds: GSK PKIS; Assays: Nanosyn kinase panel” (2012)
